In PubChem BioAssay AID463173 (ICCB-Longwood Screening Facility, Harvard Medical School, 2010):
The campaign covered roughly 52,000 compounds. About 4,300 (8.3%) were called active. The full list was thinned out, with actives kept by preference. A number with no mark means an inactive call. Rule as the data show it: active = survival mostly below about 52% (no sharp cut-off); inactive = mostly above about 56%.

test system: DeltatarO mutant; assay: S. aureus survival, RN4220 and DeltatarO strains – OD600, teichoic acid synthesis inhibitors, primary screen (AID 463173); details: S. aureus RN4220 wild type/DeltatarO growth, OD600, 18 h, hits give low values, screened at 18.75 µg/mL (by protocol)

SMILES	survival
CCCCOc1ccc(-c2cc3c(=O)n(CC(=O)Nc4ccc(Cl)cc4Cl)ccn3n2)cc1	133%
CCN(CC)CCCNC(=O)CCc1c(C)n(CC)c2cc(-c3ccccc3OC)nn2c1=O	92%
COc1cccc(CNC(=O)CSc2nc(=O)[nH]c3c2CCCC3)c1	85%
CN(C)c1ccc(CNC(=O)c2sc3ncccc3c2-n2cccc2)cc1	102%
CCCCOc1ccc(NC(=O)CS(=O)CC(=O)Nc2ccc(OC)cc2)cc1 (configuration not stated)	84%
COc1ccc(-n2c(CCC(=O)O)ccc2-c2ccccc2)c(OC)c1	47% (active)
COc1ccc2sc(N(Cc3cccnc3)C(=O)c3ccco3)nc2c1	-2% (active)
O=C(NC(=O)c1cccc(F)c1)Nc1ccc(-c2cc(C(F)(F)F)nn2-c2ccccc2)cc1	157%
COc1ccc(N(C(=O)COc2ccccc2OC)S(=O)(=O)c2ccc(Cl)cc2)cc1	71%
COc1cccc(CN(C(=O)COc2ccc(Cl)c(C)c2)C2CCS(=O)(=O)C2)c1 (configuration not stated)	71%
CC(C)CC(=O)Nc1cccc(-c2cn3cccnc3n2)c1	83%
CCc1ccccc1NC(=O)C1CCN(C(=O)N2CC(C)Oc3ccc(Cl)cc32)CC1 (configuration not stated)	55% (active)
COc1cccc(N2CCN(C(=O)CCn3nc(C)c(S(=O)(=O)N4CCCC4)c3C)CC2)c1	92%
O=C(Nc1cc(C(F)(F)F)ccc1Cl)c1cc(S(=O)(=O)NCc2ccccc2)ccc1F	55%
CCc1ccc2oc(-c3ccc(NC(=O)c4cc5ccccc5o4)cc3)nc2c1	40% (active)
O=C(CCCCn1c(=O)c2ccccc2n(CC(=O)Nc2ccc(F)cc2F)c1=O)NCCc1ccccc1	92%
Cc1ccccc1-c1ccnc2c(-c3ccc(F)cc3)c(C)nn12	6% (active)
O=C(Nc1ccc2oc(-c3cccnc3)nc2c1)c1cccc(Br)c1	62%
Cc1cc(C)n(-c2nc(C)c(C)c(=O)n2CC(=O)Nc2ccc(OC(F)(F)F)cc2)n1	90%
Cc1ccc(-n2c(=O)c3ccc(C(=O)NCc4ccco4)cc3n(CC(=O)Nc3ccc(C)c(F)c3)c2=O)cc1	84%
Cc1ccc2oc(=O)n(CCNC(=O)Nc3ccc(Cl)cc3)c2c1	72%
CCC(CC)c1nn2c(=O)cc(COc3ccc(NC(=O)c4ccccc4Cl)cc3)nc2s1	94%
O=C(NCCCc1ccccc1)c1ccc2c(c1)sc1nc(-c3ccc(F)cc3)cn12	44% (active)
CCC(C(=O)NC1CCCC1)N(C(=O)c1snc(C(N)=O)c1N)c1ccccc1 (configuration not stated)	73%
CCOC(=O)c1c(-c2ccccc2)oc2ccc(NS(=O)(=O)c3cc(C)c(C)cc3C)cc12	63%

SMILES	survival
Cc1ccc(CN(C(=O)COc2ccccc2[N+](=O)[O-])c2ccccn2)cc1	46%
COc1ccc(OC)c2sc(N(Cc3cccnc3)C(=O)c3ccc(C(C)=O)cc3)nc12	120%
COc1cccc(C(=O)N2CCCCC2CCN2CCCCC2)c1 (configuration not stated)	83%
COc1ccc(CNC(=O)c2ccc3nc(-c4ccc(F)cc4)c(-c4ccc(F)cc4)nc3c2)cc1	78%
CCOC(=O)c1cnc2c(C)c(Cl)ccc2c1Nc1ccc(N2CCOCC2)cc1	43%
CCc1cccc(NC(=O)CSc2n[nH]c(-c3ccccc3Cl)n2)c1	66%
O=c1c2ccccc2nc(-c2ccc(Cl)cc2)n1CCCOc1ccccc1F	57%
COc1cc(NC(=O)C2CCN(S(=O)(=O)c3c(C)noc3/C=C/c3c(C)cc(C)cc3C)CC2)cc(OC)c1	78%
CC(=O)NCC(c1ccc2c(c1)OCO2)N1CCN(c2ccccc2)CC1 (configuration not stated)	80%
O=C(c1ccc2c(c1)N(Cc1ccc(F)cc1)C(=O)c1ccccc1S2(=O)=O)N1CCCCCC1	71%
Cc1ccc(Cl)cc1NC(=O)/C(C#N)=C\c1cn(Cc2ccc(F)cc2)c2ccccc12	98%
COC(=O)c1c(NC(=O)/C(C#N)=C/c2ccccc2)sc2c1C(C(=O)OC)CC2 (configuration not stated)	58%
CCN1CCN(c2ncc3c(n2)CCN(Cc2cc(Br)cs2)C3)CC1	6% (active)
CCc1nnc(NC(=O)c2cc(=O)c3cc(C)c(C)cc3o2)s1	36% (active)
Cc1ccc(Cn2c(C(C)NC(=O)c3ccccc3)nc3ccccc32)cc1 (configuration not stated)	90%
CCOc1ccc(CNC(=O)CCc2c(C)nn(-c3ccc(N4CCOCC4)nn3)c2C)cc1	72%
COc1cccc(-c2cc(C(=O)Nc3ccc(OC)cc3OC)no2)c1	56%
COCCNC(=O)CSc1nc2cc3c(cc2c(=O)n1CCCC(=O)NCc1ccc(OC)cc1)OCO3	84%
CC1CCN(CC(=O)N2CCCc3c2c(=O)oc2ccc(OCc4ccccc4)cc32)CC1	98%
COc1ccc(CCN2C(=O)N(c3ccc(F)cc3)C(=O)C2CC(=O)Nc2ccccc2)cc1OC (configuration not stated)	76%
CCN(C(=O)Cn1ncc2c(=O)oc3ccccc3c21)c1ccccc1F	118%
Cc1ccc(CNC(=O)c2oc3c(c2C)-c2nn(Cc4ccc(Cl)cc4)cc2CC3)cc1	57%
COc1cccc(CNC(=O)c2cnc(N3CCCCC3)c3ccccc23)c1	86%
O=C1C2(Cc3ccccc3)CN3CN(C2)CC1(Cc1ccccc1)C3	75%
Cc1cccc(C(=O)Nc2nnc(S(=O)(=O)N3CCC(C)CC3)s2)c1	35% (active)

SMILES	survival
Cc1cc(C)c(S(=O)(=O)Nc2ccc3oc(C)c(C(=O)OC(C)C)c3c2)cc1C	48% (active)
CCCCn1cc(S(=O)(=O)c2ccccc2)c(=O)c2cc(F)c(N3CCC(C)CC3)cc21	68%
Cc1ccn2c(Nc3ccc4c(c3)OCO4)c(-c3ccc(N(C)C)cc3)nc2c1	101%
O=C(CSc1ncc(-c2ccccc2)[nH]1)Nc1cccc(Br)c1	9% (active)
C=Cc1ccc(Cn2nc(-c3ccc(C)c(S(=O)(=O)N(CC)CC)c3)ccc2=O)cc1	53%
COc1ccc(-c2cc(C(F)(F)F)nc(SCC(=O)N3CCC(C)CC3)n2)cc1	56%
O=C(Nc1nnc(S(=O)(=O)N2CCCC2)s1)c1ccccc1Cl	117%
COC(=O)c1ccc(CSc2nc3ccncc3n2Cc2ccc(F)cc2)cc1	93%
Cc1cc(=O)n(Cc2c(F)cccc2Cl)c2c1c(C)nn2C	81%
Cc1ccc(N2C(=O)CCSC23C(=O)N(Cc2ccccc2)c2ccccc23)cc1 (configuration not stated)	89%
Cc1ccc(-c2cc(C(F)F)n3ncc(C(=O)NCC4CCCO4)c3n2)cc1 (configuration not stated)	87%
CCOc1ccc(S(=O)(=O)NCC(c2ccc(N(C)C)cc2)N2CCc3ccccc32)cc1 (configuration not stated)	49%
COc1ccc(NC(=O)CN2C(=O)CCc3cc(S(=O)(=O)N4CCOCC4)ccc32)c(OC)c1	80%
CCOc1ccc(-c2cc(C(=O)OC)on2)cc1	55%
CCCCNC(=O)CSC1=Nc2ccccc2C2=NC(CCC(=O)NCc3ccccc3OC)C(=O)N12 (configuration not stated)	0% (active)
CC(C)CCOc1ccc(C(=O)Nc2sc3c(c2C#N)CCCCC3)cc1	127%
CCOC(=O)C1CCN(C(c2cccc(F)c2)c2c(O)cc(C)n(CCOC)c2=O)CC1 (configuration not stated)	135%
COc1ccc(OCC(=O)N(Cc2ccc(C)o2)C2CCS(=O)(=O)C2)cc1 (configuration not stated)	85%
COc1ccc(C2CC(=O)Nc3cc4c(cc32)OCO4)c(OC)c1 (configuration not stated)	80%
COC(=O)c1c(-c2ccc(Cl)cc2)noc1N1CCN(c2ccc(F)cc2)CC1	83%
O=C(Nc1ccccc1)N1CCN(C(=O)c2nsc3ccccc23)CC1	88%
CCOC(=O)c1cc(-c2ccccc2)n(CCC(=O)NCCc2ccccc2)c1C	0% (active)
Cc1ccc(CNC(=O)C(=O)NCC(c2ccco2)S(=O)(=O)c2cccs2)cc1 (configuration not stated)	101%
O=C(Cn1c(=O)n(CCc2ccccc2)c(=O)c2c3c(sc21)CCCC3)Nc1ccc(F)c(F)c1	84%
Cc1sc2ncn(CC(=O)Nc3ccc(C(C)C)cc3)c(=O)c2c1S(=O)(=O)N1CCN(c2ncccn2)CC1	59%

SMILES	survival
Cc1nn(CCC(=O)N2CCN(c3ccccc3)CC2)c(C)c1S(=O)(=O)N1CCCC1	-5% (active)
CCc1ccc(-c2nc(SCC(=O)NCCOC)c(-c3ccc(C)cc3)[nH]2)cc1	76%
Cc1ccc(NC(=O)N2CCN(C(=O)c3nsc4ccccc34)CC2)cc1C	-5% (active)
Cc1ccc2oc(-c3ccc(C)c(NC(=O)c4ccc(-c5ccccc5[N+](=O)[O-])o4)c3)nc2c1	68%
COc1cc2c(=O)c(S(=O)(=O)c3ccc(F)cc3)cn(Cc3ccccc3C)c2cc1OC	55%
CCCCNc1nc(Oc2ccc(OCCC)nn2)nc(N(C)C)n1	84%
CN1CCC(OC(=O)COc2ccc(F)cc2)CC1	79%
CCOc1ccccc1NC(=O)c1c(NC(=O)c2cccc(C)c2)sc2c1CCCC2	76%
Cc1cccc(C(=O)NCc2nnc(SCC(=O)Nc3ccccc3F)n2-c2ccccc2)c1	72%
O=C(NCCC1=CCCCC1)c1ccc2c(c1)N(Cc1ccccc1)C(=O)c1ccccc1S2=O (configuration not stated)	70%
CCN(c1ccccc1C)S(=O)(=O)c1nnc(NC(=O)c2ccc(OC)c(OC)c2)s1	40% (active)
O=C(COc1ccc(F)cc1)Nc1ccc2nc(SCCOc3ccccc3)sc2c1	87%
O=C(CN1C(=O)COc2ccc(S(=O)(=O)N3CCOCC3)cc21)N1CCN(c2ccc(Cl)cc2)CC1	92%
Cc1ccccc1NC(=O)c1c(C)oc2ccc(O)c(CN3CCN(C)CC3)c12	77%
Cc1ccc(S(=O)(=O)CCSc2nc(C)cc(C)c2C#N)cc1	53%
CCOC(=O)N1CCc2c(sc(NCc3ccc(N(C)C)cc3)c2C(=O)Nc2ccc(OC)cc2)C1	77%
COC(=O)Nc1ccc(S(=O)(=O)N2CCCCC2)cc1	107%
Cc1ccc(NC(=O)c2c(NC(=O)c3ccccc3)sc3c2CCC3)cc1	76%
CCc1ccccc1NC(=O)Cn1c(SCc2ccc(F)cc2)nc2ccncc21	36% (active)
CC(=O)N1CCc2cc(Br)cc(S(=O)(=O)CCC(=O)N3CCN(c4ccc(F)cc4)CC3)c21	67%
CCOc1ccc(-c2cc3nc(C4CCN(C(=O)OC(C)(C)C)CC4)c(C(=O)Nc4cccc(Cl)c4C)cn3n2)cc1	81%
CCCCn1cnc2cc(NCc3ccccc3Cl)ccc21	-16% (active)
